# ALR H2O2 inh = human ALR oxidase inhibition via reduced H2O2; AID 485317; 290,000 compounds, 3.8% hits; purified ALR, DTT oxidation, H2O2 HRP-luminol luminescence; P55789; inhibition, % (concentration not given with the values);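 active = mean replicate inhibition above about 79%, with every replicate also reaching it, limit read from the data; inconclusive = only one of the two criteria met; inactive = mean below limit and not every replicate reaching it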
# NPR1 activator = GC-A (human) enzyme activation; HEK293 GC-A cells, cGMP TR-FRET, EC30 ANP; 0% at EC30 ANP, 100% saturating ANP; 370,000 compounds, 0.14% hits; P16066; activation, % at 10 µM; AID 1671463; in the data active = activation above about 40%
# Target sequence (P16066 whole entry, looked up): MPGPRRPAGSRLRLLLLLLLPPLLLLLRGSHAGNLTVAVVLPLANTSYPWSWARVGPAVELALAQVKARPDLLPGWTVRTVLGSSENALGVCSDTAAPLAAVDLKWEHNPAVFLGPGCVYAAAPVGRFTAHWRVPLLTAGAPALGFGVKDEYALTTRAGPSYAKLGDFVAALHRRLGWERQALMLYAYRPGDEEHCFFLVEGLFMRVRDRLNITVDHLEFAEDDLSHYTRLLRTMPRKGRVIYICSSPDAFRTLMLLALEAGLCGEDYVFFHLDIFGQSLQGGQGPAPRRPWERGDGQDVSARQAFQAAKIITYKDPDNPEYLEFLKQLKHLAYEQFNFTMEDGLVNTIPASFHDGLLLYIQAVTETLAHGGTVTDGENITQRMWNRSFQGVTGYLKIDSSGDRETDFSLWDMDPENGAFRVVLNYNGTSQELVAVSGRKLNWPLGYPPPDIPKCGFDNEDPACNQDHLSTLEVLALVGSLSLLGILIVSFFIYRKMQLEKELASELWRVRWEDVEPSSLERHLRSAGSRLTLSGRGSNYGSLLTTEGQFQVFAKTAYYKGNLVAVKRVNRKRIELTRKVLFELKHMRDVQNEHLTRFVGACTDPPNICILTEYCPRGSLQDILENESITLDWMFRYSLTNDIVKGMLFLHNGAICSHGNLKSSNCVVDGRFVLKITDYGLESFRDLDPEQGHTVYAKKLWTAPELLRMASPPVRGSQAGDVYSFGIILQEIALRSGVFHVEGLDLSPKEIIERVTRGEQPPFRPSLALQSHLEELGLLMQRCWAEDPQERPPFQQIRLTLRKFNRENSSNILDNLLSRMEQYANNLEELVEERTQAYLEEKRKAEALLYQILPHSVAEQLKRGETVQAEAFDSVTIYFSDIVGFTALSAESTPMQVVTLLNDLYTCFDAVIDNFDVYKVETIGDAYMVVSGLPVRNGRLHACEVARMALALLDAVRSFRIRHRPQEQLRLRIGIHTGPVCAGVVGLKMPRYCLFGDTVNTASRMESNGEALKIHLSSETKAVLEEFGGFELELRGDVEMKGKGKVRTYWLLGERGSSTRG
# HDAC3 inh = inhibitors of human histone deacetylase 3; inhibition, % at 8.3 µM; 320,000 compounds, 0.15% hits; recombinant HDAC3, fluorogenic peptide/trypsin coupled, fluorescence; O15379; in the data active = inhibition above about 26%, passing the limit was not always enough; inconclusive = no clear call, values can overlap the other calls
# NPR2 activator = GC-B (human) receptor activation. activation, % at 10 µM. HEK293-GC-B cells, CNP EC30, cGMP TR-FRET; 0% at EC30 CNP, 100% saturating CNP. 370,000 compounds, 0.11% hits. AID 1920062;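 active = activation at 10 µM reaching about 35% in either raw or pattern-adjusted values, limit read from the data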
# Starred values were filed as active, the others as inactive; u = inconclusive; x = no result given. Only a selection was taken, and hits are over-represented in it overall.
SMILES,ALR H2O2 inh,NPR1 activator,HDAC3 inh,NPR2 activator
CCCCNC(=O)CS(=O)Cc1nc(-c2cccc(C)c2)oc1C (stereo not given),99*,1,-7,-4
CCOC(=O)CSc1nc2cc(C(=O)N3CCC(C(N)=O)CC3)ccc2c(=O)n1C1CCCCC1,97*,2,10,-1
Cc1nc(-c2ccc3c(c2)OCCCO3)cs1,0,2,41*,-2
COC(=O)c1cc(S(=O)(=O)N2CCCC2=O)c(Cl)cc1Cl,5,4,-2,7
Cc1cc(SCC(=O)N/N=C/c2ccc(O)c(O)c2)c(C)cc1Br,99*,-1,-1,3
Cc1cc(C(=O)Nc2nc3c(C)cccc3s2)c(C)o1,95*,6,-15,-5
COc1ccc(NC(=O)c2cccnc2N2CCCC2)cc1,99*,0,-8,5
O=C(Cn1cnc([N+](=O)[O-])n1)c1ccc(O)c(O)c1,94*,3,-4,-6
Cc1ccc(C(=O)N2CCCC(Nc3ccc(F)cc3)C2)cc1C (stereo not given),99*,-3,-3,-6
O=C(NCCOc1ccc(F)cc1)C1CCC(=O)N(CCc2ccccn2)C1 (stereo not given),2,-2,1,1
Nc1[nH]c(C(=O)c2ccc(Cl)cc2)c(-c2ccc(Br)cc2)c1C(=O)c1c[nH]c2ccc(F)cc12,x,-9,x,-2
Cc1cc2c(Nc3ccccc3O)ncnc2s1,x,3,x,2
COc1cccc(C(=O)Nc2nc3c(s2)CN(C)CC3)c1,-7,-4,-11,5
COc1cc2c(cc1OC)CN(C(=S)NC(=O)c1ccccc1)CC2,4,-3,-1,-2
CCOC(=O)C1=C(C(=O)OCC)C2N(Cc3ccc(C#N)cc3)c3ccccc3[C@@]23C[C@@H](C(=O)OC)N(S(=O)(=O)c2ccc(C#N)cc2)C3=N1 (stereo not given in full),x,-1,x,-1
CN(C)c1ccc(/C(=N\O)C(F)(F)F)cc1,98*,6,4,8
Cc1nc(C)c(/C(O)=C\c2nc3ccc([N+](=O)[O-])cc3oc2=O)o1,99*,-4,11,-1
COc1ccc(N2CCN(C(=O)CN(CCc3ccccc3)S(C)(=O)=O)CC2)cc1,88*,-2,-4,2
COC(=O)[C@]12C[C@H](CC(=O)N3CCN(C(=O)C4CC4)CC3)C(=O)N(Cc3cccc4ccccc34)C1=C[C@H](C(C)C)O[C@@H]2C1CC1,x,-10,x,-4
CCOC(=O)[C@]12CCCCC/C=C\1N(Cc1ccc(OC)cc1)C(=O)[C@H]2CC(=O)NCCCCc1ccccc1,x,1,x,-6
CCN(CCNC(=O)c1cc(C)nn1-c1ccccc1)c1ccccc1,99*,0,2,-1
Nc1nc(-c2ccco2)nn1C(=O)c1ccc(F)cc1,x,6,x,-1
O=C(CCN1CCOCC1)NNC(=S)NC(=O)c1ccc(Br)cc1,99*,-3,2,1
Nc1nc2c(Cl)ccc(Cl)c2s1,x,13,-7,-5
O=C(c1ccc(Cl)s1)N1CCN(c2ncccn2)CC1,-1,-1,-6,-1
SMILES,ALR H2O2 inh,NPR1 activator,HDAC3 inh,NPR2 activator
Cc1ccc2c(CN3CCC(C(N)=O)CC3)cc(=O)oc2c1C,95*,20,-5,24
CCOc1cc(/C=C2\N=C(C)OC2=O)cc(Cl)c1OCC(=O)OC,12,13,48*,-3
COC(=O)C1=C(C)N(Cc2ccccc2C(F)(F)F)C(=NCC2CC2)NC1c1cccc(F)c1 (stereo not given),x,-24,x,-23
COc1ccc(C2=Cc3ccccc3C(CC(=O)C3CC3)N2c2ccc(C#CCCO)cc2)cc1 (stereo not given),x,-11,x,-4
CNC(=S)N1CCN(c2cccc(OC)c2)CC1,99*,-2,0,1
O=C(NCc1ccccc1)/C(=C/c1ccccc1)NC(=O)c1ccco1,-3,0,9,0
CCN1C(=S)SC(=O)C1=C1C=C(C)N(CCO)C(C)=C1,99*,-2,-8,0
COc1cccc(NCc2cc(=O)oc3cc(C)c(C(C)C)cc23)c1,-11,-1,3,5
COc1ccc(S(=O)(=O)Nc2ccccc2)cc1,-24,-3,4,0
Cc1nn(CC(=O)NNC(=S)Nc2ccccc2)c(C)c1[N+](=O)[O-],80*,0,5,2
Clc1ccc(N=c2ssnc2Cl)cc1,36,14,14,24
Cc1ccc(S(=O)(=O)NCCc2nnc3ccc(N4CCOCC4)nn23)cc1,x,0,x,4
COc1ccc(-c2nc(CN3CCN(Cc4ccccc4)CC3)c(C)o2)cc1,-4,-2,10,-2
COc1ccc2[nH]c3c(NCc4ccco4)ncnc3c2c1,98*,x,-15,x
O=C(CSc1ncccc1-c1nc2ccccc2[nH]1)NCc1ccco1,-5,0,-13,-1
CCN(CC)c1ccc(/C=N/NS(=O)(=O)c2ccc(CNC(C)=O)cc2)cc1,99*,-6,1,1
CC[C@@H]1Cc2[nH][nH]c(=O)c2[C@H](c2ccc(Cl)cc2)O1,x,2,x,5
Cc1cc(C(=O)NNc2ccc(F)cc2)no1,99*,-1,-1,0
Cc1nc(SCc2ccc(Cl)cc2)ncc1C(=O)O,1,-6,2,-1
S=c1[nH]nc(-c2ccc(Cl)cc2)n1-c1ccc2c(c1)OCCO2,57,-1,9,-5
C=CCOc1ccc(/C=C2/C(=N)N3N=C(CC(=O)N4CCCC4)SC3=NC2=O)cc1OC,99*,-5,-1,-3
O=C(/C=C/c1ccc(O)c(O)c1)O[C@@H]1C[C@](O)(C(=O)O)C[C@@H](O)[C@H]1O,100*,5,2,-2
CC(C)(C)NC(=O)N1c2ccccc2Sc2ccccc21,82*,-14,-9,-6
CCC(=O)Oc1ccc(C/C(=N\O)c2ccc(O)cc2O)o1,98*,10,u,-2
COc1ccccc1C(=O)NCC(=O)NNC(=O)c1cccs1,-3,-1,2,5
SMILES,ALR H2O2 inh,NPR1 activator,HDAC3 inh,NPR2 activator
O=[N+]([O-])c1ccccc1/C=N/n1c(C(F)(F)F)n[nH]c1=S,95*,-1,9,-9
COc1ccc(NC(=O)c2cccnc2N2CCCCC2)cc1,-11,3,5,8
O=c1cc(CSc2nc3ccccc3[nH]2)c2ccccc2[nH]1,91*,-2,3,-6
S=C(c1c[nH]c2ccc(Br)cc12)N1CCOCC1,99*,-3,-2,0
CCOc1cc(/C=N/NC(=O)CCc2n[nH]c(=O)[nH]c2=O)ccc1O,99*,-2,3,2
COC(=O)c1ccn(CC(=O)NC2CCCCC2)n1,94*,0,3,-2
